Measured values as given in PubChem BioAssay AID1159580 (chemical genetic matrix, 2015).
Values joined by “and” are separate entries in the source; they are usually repeats but may differ in a detail not shown here. Equal entries are not always repeated. The whole screen tested about 5,500 compounds, of which about 2,000 (36%) were called active. Not shown: some 18% with an inconclusive outcome. Rule as the data show it: active = normalized growth mostly below about 0.91 (no sharp cut-off); inconclusive = no clear call, values can overlap the other calls; inactive = mostly above about 0.92. The list shows a part of the results.

Test: chemical genetic growth profiling, strain panel (AID 1159580);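 also: tested at 20 µM; growth read once vehicle control cultures reached saturation at 30 °C; 1 = growth at the plate median or of vehicle wells; lower values mean less growth of the strain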
Conditions: growth OD

Measured: normalized growth

NS(=O)(=O)c1cc2c(cc1Cl)NC=NS2(=O)=O
inactive: S. cerevisiae deletion strains, locus YJR075W, strain HOC1, active compounds read low 1.02 | S. cerevisiae deletion strains, locus YKL009W, strain mrt4, active compounds read low 1.02 | S. cerevisiae deletion strains, locus YKL068W, active compounds read low 0.998 | S. cerevisiae deletion strains, locus YKL085W, strain MDH1 (second series), active compounds read low 0.998 | S. cerevisiae deletion strains, locus YKL085W, strain MDH1, active compounds read low 0.998 | S. cerevisiae deletion strains, locus YKL160W, strain elf1, active compounds read low 1.01 | S. cerevisiae deletion strains, locus YKL190W, strain CNB1, active compounds read low 1.01 | S. cerevisiae deletion strains, locus YKR001C, strain vps1, active compounds read low 0.988 | S. cerevisiae deletion strains, locus YKR026C, strain gcn3, active compounds read low 0.98 | S. cerevisiae deletion strains, locus YKR091W, strain srl3, active compounds read low 1.01 | S. cerevisiae deletion strains, locus YLL001W, strain dnm1, active compounds read low 1.01 | S. cerevisiae deletion strains, locus YLL026W, active compounds read low 0.99 | S. cerevisiae deletion strains, locus YLL041C, strain sdh2, active compounds read low 1 | S. cerevisiae deletion strains, locus YLR027C, strain aat2, active compounds read low 1.01 | S. cerevisiae deletion strains, locus YLR039C, strain RIC1, active compounds read low 1.02 | S. cerevisiae deletion strains, locus YLR058C, strain SHM2, active compounds read low 1.01 | S. cerevisiae deletion strains, locus YLR102C, strain apc9, active compounds read low 0.99 | S. cerevisiae deletion strains, locus YLR113W, strain HOG1, active compounds read low 0.939 | S. cerevisiae deletion strains, locus YLR221C, strain rsa3, active compounds read low 0.994 | S. cerevisiae deletion strains, locus YLR258W, strain gsy2, active compounds read low 1.01 | S. cerevisiae deletion strains, locus YLR262C, strain YPT6 (second series), active compounds read low 1 | S. cerevisiae deletion strains, locus YLR262C, strain YPT6, active compounds read low 1.02 | S. cerevisiae deletion strains, locus YLR268W, strain sec22, active compounds read low 0.996 | S. cerevisiae deletion strains, locus YLR320W, strain mms22, active compounds read low 0.988 | S. cerevisiae deletion strains, locus YLR330W, strain CHS5, active compounds read low 1.01 | S. cerevisiae deletion strains, locus YLR342W, strain FKS1 (second series), active compounds read low 1.02 | S. cerevisiae deletion strains, locus YLR342W, strain FKS1, active compounds read low 0.999 | S. cerevisiae deletion strains, locus YLR357W, strain rsc2, active compounds read low 0.985 | S. cerevisiae deletion strains, locus YLR370C, strain arc18, active compounds read low 1 | S. cerevisiae deletion strains, locus YLR371W, strain rom2, active compounds read low 0.997 | S. cerevisiae deletion strains, locus YLR384C, strain iki3, active compounds read low 1.01 | S. cerevisiae deletion strains, locus YLR418C, strain cdc73, active compounds read low 1.02 | S. cerevisiae deletion strains, locus YML016C, strain PPZ1, active compounds read low 1 | S. cerevisiae deletion strains, locus YML032C, strain rad52, active compounds read low 0.982 | S. cerevisiae deletion strains, locus YML120C, strain ndi1, active compounds read low 0.994 | S. cerevisiae deletion strains, locus YML124C, strain tub3, active compounds read low 0.996 | S. cerevisiae deletion strains, locus YMR058W, strain fet3, active compounds read low 1 | S. cerevisiae deletion strains, locus YMR078C, strain ctf18, active compounds read low 0.984 | S. cerevisiae deletion strains, locus YMR125W, strain sto1, active compounds read low 0.998 | S. cerevisiae deletion strains, locus YMR129W, active compounds read low 1 | S. cerevisiae deletion strains, locus YMR205C, strain PFK2, active compounds read low 1 | S. cerevisiae deletion strains, locus YMR223W, strain ubp8, active compounds read low 1 | S. cerevisiae deletion strains, locus YMR231W, strain pep5, active compounds read low 0.999 | S. cerevisiae deletion strains, locus YMR263W, strain SAP30, active compounds read low 1.02 and 0.996 | S. cerevisiae deletion strains, locus YMR307W, strain GAS1, active compounds read low 0.978 and 1.01 | S. cerevisiae deletion strains, locus YNL067W, strain RPL9B, active compounds read low 1.01 | S. cerevisiae deletion strains, locus YNL071W, strain lat1, active compounds read low 0.999 | S. cerevisiae deletion strains, locus YNL128W, strain TEP1, active compounds read low 1.02 | S. cerevisiae deletion strains, locus YNL153C, strain GIM3, active compounds read low 1.02 | S. cerevisiae deletion strains, locus YNL175C, strain NOP13, active compounds read low 0.975 | S. cerevisiae deletion strains, locus YNL183C, strain NPR1, active compounds read low 0.907 | S. cerevisiae deletion strains, locus YNL197C, strain WHI3, active compounds read low 0.969 | S. cerevisiae deletion strains, locus YNL209W, strain ssb2, active compounds read low 1.01 | S. cerevisiae deletion strains, locus YNL224C, strain SQS1, active compounds read low 0.987 | S. cerevisiae deletion strains, locus YNL233W, strain BNI4, active compounds read low 1.02 | S. cerevisiae deletion strains, locus YNL248C, strain rpa49, active compounds read low 1.04 | S. cerevisiae deletion strains, locus YNL250W, strain rad50, active compounds read low 0.989 | S. cerevisiae deletion strains, locus YNL271C, strain bni1, active compounds read low 0.982 | S. cerevisiae deletion strains, locus YNL298W, strain CLA4, active compounds read low 1 | S. cerevisiae deletion strains, locus YNL307C, strain MCK1, active compounds read low 1.01 | S. cerevisiae deletion strains, locus YNL322C, strain KRE1 (second series), active compounds read low 1.01 | S. cerevisiae deletion strains, locus YNL322C, strain KRE1, active compounds read low 1.01 | S. cerevisiae deletion strains, locus YNR049C, strain mso1, active compounds read low 1.01 | S. cerevisiae deletion strains, locus YNR052C, strain pop2, active compounds read low 0.996 | S. cerevisiae deletion strains, locus YOL006C, strain TOP1, active compounds read low 1.05 | S. cerevisiae deletion strains, locus YOL012C, strain htz1 0.596 | S. cerevisiae deletion strains, locus YOL147C, strain pex11, active compounds read low 1 | S. cerevisiae deletion strains, locus YOR001W, strain rrp6, active compounds read low 1.02 | S. cerevisiae deletion strains, locus YOR061W, strain CKA2, active compounds read low 1.01 | S. cerevisiae deletion strains, locus YOR069W, strain VPS5, active compounds read low 1 | S. cerevisiae deletion strains, locus YOR070C, strain gyp1, active compounds read low 1.01 | S. cerevisiae deletion strains, locus YOR080W, strain dia2, active compounds read low 0.986 | S. cerevisiae deletion strains, locus YOR083W, strain WHI5 (second series), active compounds read low 0.968 | S. cerevisiae deletion strains, locus YOR083W, strain WHI5, active compounds read low 0.989 | S. cerevisiae deletion strains, locus YOR106W, strain vam3, active compounds read low 1 | S. cerevisiae deletion strains, locus YOR136W, strain idh2, active compounds read low 0.999 | S. cerevisiae deletion strains, locus YOR144C, strain elg1, active compounds read low 0.998 | S. cerevisiae deletion strains, locus YOR184W, strain ser1, active compounds read low 1 | S. cerevisiae deletion strains, locus YOR231W, strain MKK1, active compounds read low 0.979 | S. cerevisiae deletion strains, locus YOR265W, strain rbl2, active compounds read low 1 | S. cerevisiae deletion strains, locus YOR270C, strain vph1, active compounds read low 1.02 | S. cerevisiae deletion strains, locus YOR290C, strain snf2, active compounds read low 0.996 | S. cerevisiae deletion strains, locus YOR316C, strain cot1, active compounds read low 1 | S. cerevisiae deletion strains, locus YPL051W, strain arl3, active compounds read low 1 | S. cerevisiae deletion strains, locus YPL055C, strain LGE1, active compounds read low 1.04 and 0.991 | S. cerevisiae deletion strains, locus YPL078C, strain atp4, active compounds read low 1 | S. cerevisiae deletion strains, locus YPL106C, strain sse1, active compounds read low 1.01 | S. cerevisiae deletion strains, locus YPL240C, strain hsp82, active compounds read low 1 | S. cerevisiae deletion strains, locus YPL241C, strain CIN2, active compounds read low 1.01 | S. cerevisiae deletion strains, locus YPL256C, strain CLN2, active compounds read low 0.932 | S. cerevisiae deletion strains, locus YPR119W, strain clb2, active compounds read low 0.997 | S. cerevisiae deletion strains, locus YPR141C, strain kar3, active compounds read low 0.997 | S. cerevisiae deletion strains, locus YPR163C, strain tif3, active compounds read low 0.998 | S. cerevisiae deletion strains, locus YPR167C, strain met16, active compounds read low 1 | S. cerevisiae deletion strains, strain wtn01, active compounds read low 1 | S. cerevisiae strains, strain wild type, active compounds read low 1.02
